Wnt bcat act: activates Wnt/beta-catenin signaling in a reporter cell assay; activator, plate reader; activation, % at 9.35 µM; AID 743398; 300,000 compounds, 1.2% hits; in the data active = activation above about 30%, passing the limit was not always enough; inconclusive = no clear call, values can overlap the other calls;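 note: 0% = neutral control wells and 100% = positive control wells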
DYRK1A inh: blocks rat Dyrk1A kinase activity; ADP-Glo luminescence, NFATc1 peptide; Q63470; inhibition, % at 12.5 µM; 310,000 compounds, 0.43% hits;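 note: plate controls were vehicle with enzyme for no effect and no enzyme for full effect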
INS-1E GSIS act: primary screen for activators of insulin secretion dependent on glucose, INS-1E cells, GLuc reporter luminescence; INS-1E GLuc reporter insulin secretion, 2-3 h; activation, % at 16.6 µM; 370,000 compounds, 0.61% hits; AID 743287;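 active = lowest replicate activation of at least 40%, so every replicate reaches that level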;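 note: 0% = median of neutral control wells and 100% = median of IBMX positive control wells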
MITF act: MITF TRPM1 promoter activation in melanoma cells; activation, % at 12.5 µM; SK-MEL-5 TRPM1-promoter luciferase, 24 h; % of positive control, neutral wells = 0; AID 588334; 300,000 compounds, 0.75% hits;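 active = mean activation of at least 80% with every replicate also reaching 80%; inconclusive = mean reaches 80% but some replicate falls short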;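 note: 0% = neutral control wells and 100% = parthenolide positive control wells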
NSD2 HMT inh: inhibitors of human histone methyltransferase NSD2 | O96028 | NSD2 peptide methylation, AlphaScreen, 120 min | inhibition, % at 12.5 µM | 310,000 compounds, 0.54% hits | AID 743445
miR-122 sensor: miR-122 inhibition in Huh7 cells; Huh7 miR-122 Renilla luciferase sensor, 48 h; neutral wells = 0, positive control = 100; activation (reporter increase), % at 12.5 µM; 340,000 compounds, 0.3% hits; AID 602342;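 active = mean replicate activation score at least 90 and every replicate individually at or above 90; inconclusive = only one of the two criteria met; inactive = neither criterion met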;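 note: higher luciferase means less miR-122 activity so hits act as miR-122 inhibitors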
* hit, by the source's call; ? = inconclusive; / = not tested or not shown; [ ] = dose if it differs, or a comment. Hits are enriched below; roughly 2.4% of the tested compounds scored in any of these assays. Cut-off read from the data, not from the text of the source, unless noted: active = inhibition above about 50%; inactive = the rest.

SMILES | Wnt bcat act | DYRK1A inh | INS-1E GSIS act | MITF act | NSD2 HMT inh | miR-122 sensor
O=C(Nc1ccc(N2CCCC2)c(Cl)c1)c1ccco1 | 40.8* | -17.6 | / | 48.1 | 1.2 | /
Cc1ccc(S(=O)(=O)Nc2ccc3nc(C)sc3c2)c(C)c1 | 3.0 | -3.7 | / | -14.7 | -0.6 | 80.5
CCCN1C(=O)C(=O)N(CC(=O)c2cc(C)n(C3CC3)c2C)C1=O | 25.9 | -4.5 | 12.8 | 88.9* | 3.0 | -2.8
COc1ccc(NC(=O)Nc2nnc(-c3cccs3)s2)cc1 | 41.0* | -3.2 | -12.1 | 97.6* | -3.3 | /
COc1ccc(-c2cn3cccc(C)c3n2)cc1F | 33.1* | 10.7 | 6.5 | 91.5* | / | /
CCc1ccc(NC(=O)C(=O)c2ccccc2NC(C)=O)cc1 | 42.5* | -2.3 | / | / | -1.2 | 0.7
O=C(Cc1nnc(NC(=O)Nc2ccccc2)s1)Nc1ccccc1 | -0.4 | / | 3.7 | / | 0.1 | -4.5
Cc1ccc(-c2nnc(-c3cccc(Br)c3)o2)cc1 | 52.2* | -0.9 | / | 53.4 | -5.1 | 1.6
Cc1ccc(NC(=S)NC(=O)C2CCCC2)c(Br)c1 | 52.8* | 2.4 | -39.6 | 97.0* | / | 0.5
CC(C)NC(=O)N1CC2(C1)[C@H](c1ccccc1)[C@@H](CO)N2Cc1cccnc1 | / | / | 15.5 | / | / | /
O=C(Nc1nc2c(s1)CN(Cc1ccccc1)CC2)C1CCC1 | 7.1 | 5.7 | -4.2 | 99.9* | -1.1 | -3.2
COc1ccc(-c2csc(=Nc3ccccc3)n2CC(O)c2ccc([N+](=O)[O-])cc2)cc1 (centres undefined) | / | / | / | / | 1.6 | /
COc1ccccc1N1CCN(c2ccc(N3C(=O)CCC3=O)cc2[N+](=O)[O-])CC1 | 1.2 | 3.0 | -9.5 | 18.2 | 1.1 | -11.7
COc1cccc(/C=C2\CCc3ccccc3C2=O)c1 | 35.2* | 8.2 | 14.2 | 66.0 | -0.3 | /
COc1ccc(S(=O)(=O)Nc2ccc3c(c2)CC(=O)N([C@H](C)CO)C[C@@H](C)[C@H](CN(C)C(=O)NC2CCCCC2)O3)cc1 | / | / | -1.9 | / | / | 7.1[16.7 µM]
O=C(/C=C/Nc1ccc(Oc2ccccc2)cc1)c1ccco1 | 58.6* | -0.4 | -17.2 | 75.5 | -0.9 | -1.2
C[C@H](CO)N1C[C@H](C)[C@@H](CN(C)Cc2ccc(Cl)c(Cl)c2)OCCCC[C@H](C)Oc2ccc(NC(=O)Nc3cccc4ccccc34)cc2C1=O | / | / | 13.8 | / | / | 29.1[16.7 µM]
Cc1ccc2nc(Cc3ccc(N)cc3)[nH]c2c1 | 39.2* | 0.7 | / | 15.6 | 5.1 | 4.3
COc1ccc(-c2cc3ccccc3s2)cc1[C@H]1[C@H]2C=CC[C@@H](C)[C@@H]2C(=O)N1Cc1ccccc1 | 36.9* | 25.7 | / | 66.4 | / | 5.3
O=C(Nc1ccc(C(F)(F)F)cc1)N[C@H]1CC[C@H](CC(=O)N2CCCCC2)O[C@H]1CO | / | / | -13.1 | / | / | /
C/C(=N/OC(=O)CC(C)C)c1cc(-c2ccc(Cl)cc2)no1 | 6.7 | -1.3 | 7.0 | 86.3* | -3.3 | 0.6
Cc1ccc(NC(=O)c2cccs2)cc1NC(=O)c1ccccc1Cl | -0.7 | 3.4 | 167.1* | 9.4 | -5.5 | /
COC(=O)[C@H](Cc1ccccc1)NC(=O)NCc1ccccc1 | -1.5 | 0.3 | -1.3 | / | 11.9 | -5.0
COc1ccccc1CNC(=O)CCNS(=O)(=O)c1ccc2[nH]c(=O)oc2c1 | -1.3 | 1.1 | 53.0* | -6.7 | 4.5 | 14.2
Cc1ccc(-c2ccc(C3[C@@H]4CN(Cc5cccnc5)C[C@H]3N4)cc2)cc1 (some centres undefined) | / | / | -20.2 | / | / | /
SMILES | Wnt bcat act | DYRK1A inh | INS-1E GSIS act | MITF act | NSD2 HMT inh | miR-122 sensor
S=c1[nH]nc(-c2ccccc2Cl)n1/N=C/C=C/c1ccco1 | -1.3 | / | 6.2 | / | 3.7 | 3.6
CN(C)C(=O)c1ccc(-c2ccc([C@@H]3[C@@H](CO)N4C(=O)CN(C(=O)C5CC5)C[C@@H]34)cc2)cc1 | / | / | 66.5* | / | / | /
CO[C@@H]1CN(C)C(=O)c2cc(NC(C)=O)ccc2OC[C@H](C)N(Cc2cccc(F)c2)C[C@H]1C | / | / | 2.8 | / | / | /
COc1ccc(-c2cc(C(=O)N3CCCC3)no2)cc1 | 29.1 | 3.4 | 3.2 | -15.7 | -6.4 | -5.3
N#Cc1c(Nc2ccccc2)sc(C(=O)c2ccc(F)cc2)c1N | 1.7 | 4.2 | -11.4 | -7.2 | 1.3 | /
CC(=O)NC1C(OCc2cccc(Br)c2)OC(COC(C)=O)C(OC(C)=O)C1OC(C)=O (centres undefined) | 0.6 | -5.2 | 15.3 | 4.3 | -10.6 | -0.1
COc1ccc(NC(=O)N(C)C[C@H]2OCCCC[C@H](C)Oc3ccc(NC(=O)c4ccccc4)cc3C(=O)N([C@@H](C)CO)C[C@@H]2C)cc1 | / | / | -13.0 | / | / | 10.8[16.7 µM]
CC(C)OC(=O)N(C)C[C@H]1OCc2ccccc2-c2ccccc2C(=O)N([C@H](C)CO)C[C@@H]1C | / | / | 1.2 | / | / | /
COc1ccc(CCC(=O)OCC(=O)Nc2ccc3[nH]c(=O)[nH]c3c2)cc1 | -0.1 | 2.8 | 45.1* | 5.5 | / | /
Cc1ccc(N2NC(C)(c3cccs3)NC2=S)cc1 (centres undefined) | 11.6 | 0.0 | 13.4 | 92.3* | -0.2 | /
Cc1ccc(-c2cc3nc(NCCc4ccncc4)n(C)c(=O)c3s2)cc1 | 42.4* | / | 5.9 | / | -4.1 | 4.1
O=C(NC1CCCC1)c1ccc(Cl)c(S(=O)(=O)N2CCOCC2)c1 | 0.4 | -5.5 | 46.7* | -2.5 | -2.4 | -0.7
C=C(CCC(=O)c1ccccc1)C(=O)c1ccccc1 | 59.8* | 0.4 | / | -5.2 | 3.8 | /
O=C(COc1ccc(Cl)cc1Cl)Nc1cccnc1 | ? | 4.8 | -5.4 | 93.8* | -3.0 | /
CCN(CC)CCOC(=O)c1ccc(NC(=O)/C=C/c2cccs2)cc1 | ? | 11.5 | -7.7 | 14.6 | 7.0 | /
O=S(=O)(NCC1CCCO1)c1ccc(Cl)c(C(F)(F)F)c1 (centres undefined) | / | 17.4 | 4.7 | 6.8 | -0.3 | 154.5*
O=C(Nc1cccc2ncccc12)c1cc([N+](=O)[O-])ccc1Cl | 3.1 | -3.8 | 19.8 | -7.6 | -29.5 | -0.3
Nc1c(C(=O)N2CCCC2)sc2nc(-c3ccccc3)ccc12 | 49.1* | 2.9 | / | 103.1* | -7.0 | /
C/C(=N/NC(=O)c1ccc(Br)o1)c1ccncc1 | -6.1 | 2.9 | 66.7* | 16.4 | -2.3 | -4.4
CC(=O)N1CCCc2cc(S(=O)(=O)Nc3ccccc3C)ccc21 | -2.1 | -3.1 | -3.1 | -3.7 | -7.5 | 35.1
N#CCCN(C(=O)CN1C(=O)NC2(CCCC2)C1=O)c1ccccc1F | -4.7 | 7.7 | / | -1.8 | 0.5 | 7.0
COCC(=O)N1C[C@@H](C)[C@@H](OC)CN(C)C(=O)c2ccc(NC(=O)c3ccc(F)cc3)cc2OC[C@H]1C | / | / | 10.9 | / | / | 1.0[16.7 µM]
COc1cccc(S(=O)(=O)Nc2ccc3c(c2)[C@H]2C[C@@H](CC(=O)N4CCCCC4)O[C@H](CO)[C@H]2O3)c1 | / | / | 6.7 | / | / | 4.6[16.7 µM]
O=C(Nc1nc2ccc(F)cc2s1)c1cccs1 | 56.9* | 6.7 | 1.3 | 46.0 | -2.5 | /
COc1ccc(N(CC(=O)NC2CC3CCC2C3)S(=O)(=O)c2ccc(C)cc2)cc1Cl (centres undefined) | 50.6* | / | -10.0 | / | -0.7 | /
CN1CCSc2ccc(C(=O)Nc3ccc(Cl)cc3)cc21 | 36.9* | 0.8 | 5.5 | ? | -1.3 | /
Cc1ccc(C(=O)/C=C/Nc2ccccc2C(N)=O)cc1 | 38.6* | -3.5 | / | 0.9 | 2.0 | 2.9

Bioassay records from PubChem.
